“And” between values parts separate entries of the source, which are not always exact repeats. Equal values may be shown once. Results filed as inconclusive are left out. Where a call stands in place of a potency, no number is given. More than one record can exist for a structure, and the calls need not agree. The source made the active and inactive calls. Unless noted, calls come from the whole dose curve; as a rule, active = well fitted curve in the direction sought with a large enough effect in the repeat runs; inconclusive = weak or mixed curves; inactive = no such curve, though single readings can be large; an effect the other way counts as inactive or inconclusive.
Columns and labels:
[1] = Human pregnane X receptor (PXR) small molecule agonists, qHTS cell viability counter screen (AID 1346977); note: nearly all actives have a fitted effect of over 50% in size; note: potency is the fitted concentration of half-maximal effect
Outline: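 Measures live-cell protease fluorescence (CellTiter-Fluor) in PXR-Luc HepG2 cells treated 24hr with compounds at 37C. Cells had 5hr to attach before pin transfer of DMSO solutions.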

[2] = Caspase-3/7 induction in HepG2 cells by small molecules, qHTS assay (AID 1346978); note: nearly all actives have a fitted effect of over 15% in size; note: potency is the fitted concentration of half-maximal effect
Outline: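 Wild-type HepG2 cells, 2,000/well, settled 5 hr at 37 C and 5% CO2, then compound-treated for 17 hr; caspase-3/7 activity read by luminescent Caspase-Glo 3/7 after 30 min at room temperature.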

[3] = Caspase-3/7 induction in CHO-K1 cells by small molecules, qHTS cell viability counter screen (AID 1346979); note: nearly all actives have a fitted effect of over 35% in size; note: potency is the fitted concentration of half-maximal effect
Outline: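 In the same wells as the caspase read, viability of compound-treated wild-type CHO-K1 cells was assessed using CellTiter-Fluor, added after 16hr at 37C and measured by fluorescence following 1hr further incubation.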

[4] = Caspase-3/7 induction in CHO-K1 cells by small molecules, qHTS assay (AID 1346980); note: nearly all actives have a fitted effect of over 15% in size; note: potency is the fitted concentration of half-maximal effect
Outline: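 Wild-type CHO-K1 cells exposed to compounds for 17hr at 37 C, 5% CO2. Caspase-3/7 activity then measured by Caspase-Glo 3/7 luminescence after 30min at room temperature.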

[5] = Caspase-3/7 induction in HepG2 cells by small molecules, qHTS cell viability counter screen (AID 1346981); note: nearly all actives have a fitted effect of over 30% in size; note: potency is the fitted concentration of half-maximal effect
Outline: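 Cell viability is measured as a cytotoxicity counter screen alongside the Caspase-Glo 3/7 readout in identical wells. Wild-type HepG2 cells are treated with test compounds for 16 hr at 37 C before CellTiter-Fluor addition and a 1-hr incubation.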

[6] = biological target: Nuclear receptor subfamily 1 group I member 2 (Homo sapiens) (UniProt O75469); test: Human pregnane X receptor (PXR) small molecule agonists, qHTS assay (AID 1346982); note: nearly all actives have a fitted effect of over 35% in size; note: potency is the fitted concentration of half-maximal effect
Outline: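 Cells: HepG2 stably carrying PXR-Luc. Medium held 5% charcoal-stripped FBS. Compounds in DMSO added after 5 hr plating, incubated 24 hr, then luminescence quantified with ONE-Glo.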

[7] = biological target: Acetylcholinesterase (Homo sapiens) (UniProt P22303); test: Acetylcholinesterase (AChE) small molecule antagonists: colormetric cell-based qHTS assay (AID 1347395; calls by dose curve; note: nearly all actives have a fitted effect of over 30% in size; note: potency is the fitted concentration of half-maximal effect)
Outline: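 Endogenous AChE of human neuroblastoma SH-SY5Y cells was measured with an Ellman-type DTNB/acetylthiocholine mix. Compound pretreatment lasted 30 min at 37 C; substrate reaction ran 90 min at 37 C.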

[8] = biological target: Nuclear receptor subfamily 1 group I member 2 (Rattus norvegicus) (UniProt Q9R1A7); test: Rat pregnane X receptor (rPXR) activation by small molecules, qHTS assay (AID 1346983); settings: rPXR luciferase reporter cells, One-Glo luminescence, 24 h; stronger effect = higher value; note: nearly all actives have a fitted effect of over 20% in size
Outline: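 Cell-based rPXR activation assay: rPXR cells, 2,000 per well, rested 5hr at 37 C, then exposed to compounds in DMSO for 24 hr at 37 C. Luciferase activity read by One-Glo luminescence after 30 min at room temperature.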

[9] = biological target: Nuclear receptor subfamily 1 group I member 2 (Homo sapiens) (UniProt O75469); test: CYP3A4 induction through human pregnane X receptor (PXR) by small molecules, qHTS assay (AID 1346984); note: nearly all actives have a fitted effect of over 40% in size
Outline: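 Quantitative HTS in DPX-2 cells, i.e. HepG2 transfected with PXR response element and CYP3A4-promoter luciferase. Compounds in DMSO incubated 24hr at 37C; then P450-Glo CYP3A4 substrate, 3uM final, 3hr; One-Glo luminescence.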

[10] = biological target: Nuclear receptor subfamily 1 group I member 2 (Homo sapiens) (UniProt O75469); test: Human pregnane X receptor (PXR) activation by small molecules, qHTS assay (AID 1346985); note: nearly all actives have a fitted effect of over 40% in size
Outline: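 DPX-2 cells (HepG2 co-transfected with a PXR response element and a CYP3A4-promoter luciferase construct) were seeded at 2,000 per well, rested 5 hr at 37C, then exposed to DMSO-dissolved compounds for 24 hr. Activation was read as luciferase luminescence.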

Chain of Nuclear receptor subfamily 1 group I member 2 (Homo sapiens) (O75469 whole entry, looked up): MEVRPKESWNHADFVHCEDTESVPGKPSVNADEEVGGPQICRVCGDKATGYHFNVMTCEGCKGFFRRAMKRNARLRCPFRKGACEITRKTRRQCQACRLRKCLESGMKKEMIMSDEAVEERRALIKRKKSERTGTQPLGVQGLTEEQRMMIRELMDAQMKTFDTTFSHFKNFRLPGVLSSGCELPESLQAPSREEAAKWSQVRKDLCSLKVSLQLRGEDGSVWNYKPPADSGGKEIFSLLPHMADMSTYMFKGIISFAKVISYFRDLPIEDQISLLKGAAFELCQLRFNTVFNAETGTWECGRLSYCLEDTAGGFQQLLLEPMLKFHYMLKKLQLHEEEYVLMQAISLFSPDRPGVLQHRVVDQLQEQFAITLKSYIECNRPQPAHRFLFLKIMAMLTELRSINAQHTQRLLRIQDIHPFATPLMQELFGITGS
Chain of Nuclear receptor subfamily 1 group I member 2 (Rattus norvegicus) (Q9R1A7 whole entry, looked up): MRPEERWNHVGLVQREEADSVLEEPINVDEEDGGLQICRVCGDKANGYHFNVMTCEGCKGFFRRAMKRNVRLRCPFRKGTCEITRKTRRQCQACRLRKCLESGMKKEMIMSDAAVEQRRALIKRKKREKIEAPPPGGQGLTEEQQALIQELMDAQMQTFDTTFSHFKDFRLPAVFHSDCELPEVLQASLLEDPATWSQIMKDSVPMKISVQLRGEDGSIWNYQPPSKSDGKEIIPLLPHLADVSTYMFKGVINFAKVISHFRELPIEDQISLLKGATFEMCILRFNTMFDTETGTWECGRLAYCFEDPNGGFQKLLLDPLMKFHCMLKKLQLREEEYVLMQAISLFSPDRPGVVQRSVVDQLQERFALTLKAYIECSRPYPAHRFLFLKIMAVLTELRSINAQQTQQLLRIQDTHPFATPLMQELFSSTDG
Chain of Acetylcholinesterase (Homo sapiens) (P22303 whole entry, looked up): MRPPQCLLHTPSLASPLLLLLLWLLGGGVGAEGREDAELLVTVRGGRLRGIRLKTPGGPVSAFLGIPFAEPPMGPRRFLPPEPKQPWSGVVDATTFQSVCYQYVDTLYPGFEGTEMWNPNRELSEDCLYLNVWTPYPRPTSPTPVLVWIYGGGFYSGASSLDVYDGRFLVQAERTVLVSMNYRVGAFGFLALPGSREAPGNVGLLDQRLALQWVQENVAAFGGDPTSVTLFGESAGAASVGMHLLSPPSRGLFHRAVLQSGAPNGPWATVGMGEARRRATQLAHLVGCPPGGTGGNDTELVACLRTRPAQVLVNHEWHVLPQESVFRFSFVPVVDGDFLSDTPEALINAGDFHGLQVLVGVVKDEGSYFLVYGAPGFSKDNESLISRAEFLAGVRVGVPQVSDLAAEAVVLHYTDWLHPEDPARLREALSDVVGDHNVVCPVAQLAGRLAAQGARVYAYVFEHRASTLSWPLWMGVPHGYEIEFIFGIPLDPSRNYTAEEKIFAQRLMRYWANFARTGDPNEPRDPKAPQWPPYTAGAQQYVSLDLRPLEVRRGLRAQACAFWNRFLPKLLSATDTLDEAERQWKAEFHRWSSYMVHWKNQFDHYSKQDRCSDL

SMILES | Potency [1] | Potency [2] | Potency [3] | Potency [4] | Potency [5] | Potency [6] | Potency [7] | max activation [8] | Potency [9] | outcome [10]
CCOS(=O)(=O)OCC | inactive | inactive | inactive | inactive | inactive | inactive | 5.03 µM (active) and inactive | – | – | –
O=[N+]([O-])/N=C1\NCCN1Cc1ccc(Cl)nc1 | inactive | inactive | inactive | inactive | inactive | inactive | inactive | -0.749% (inactive) | inactive | inactive
Cn1c(-c2ccccc2)cc(-c2ccccc2)[n+]1C | inactive | inactive | inactive | inactive | inactive | inactive | – | – | – | –
N#CC(c1ccccc1)c1ccccc1 | inactive | inactive | inactive | inactive | inactive | inactive | inactive | – | – | –
Cc1cc(Cl)ccc1N=CN(C)C | inactive | inactive | inactive | inactive | inactive | – | – | – | – | –
ClCC(Cl)CCl | inactive | inactive | inactive | inactive | inactive | inactive | inactive | – | – | –
Cc1ccc(N=CN(C)C=Nc2ccc(C)cc2C)c(C)c1 | inactive | inactive | inactive | inactive | inactive | 15.4 µM (active) and inactive | inactive | 0.462% (inactive) | inactive | inactive
O=C1Nc2ccc(Cl)cc2C(c2ccccc2)=NC1O (configuration not stated) | inactive | inactive | inactive | inactive | inactive | 38.9 µM (active) and 46.1 µM (active) | inactive | 0.163% (inactive) | – | inactive
C=CC(=O)OCC(CC)(COC(=O)C=C)COC(=O)C=C | 31.6 µM (active) and 30.6 µM (active) | 25 µM (active) and 24.3 µM (active) | 4.99 µM (active) and 4.86 µM (active) | 4.86 µM (active) | 35.3 µM (active) and 24.3 µM (active) | inactive | inactive | – | – | –
C[C@]12CCC(=O)C=C1CC[C@@H]1[C@@H]2CC[C@@]2(C)[C@H]1CC[C@]2(C)O | inactive | inactive | 50.4 µM (active) | inactive | inactive | 43.6 µM (active) and inactive | inactive | – | – | –
COc1ccc(C=O)cc1OC | inactive | inactive | inactive | inactive | inactive | inactive | inactive | – | – | –
CC1(C)Cc2cccc(O)c2O1 | inactive | inactive | inactive | inactive | inactive | inactive | inactive | – | – | –
COP(=S)(OC)Oc1ccc(S(=O)(=O)N(C)C)cc1 | inactive | inactive | inactive | inactive | inactive | 34.4 µM (active) and inactive | 39.9 µM (active) | -2.31% (inactive) | inactive | inactive
CC(C)(c1ccccc1)c1ccc(O)c(C(C)(C)c2ccccc2)c1 | 35.5 µM (active) and 48.6 µM (active) | 42.9 µM (active) and 68.6 µM (active) | 30.4 µM (active) and 43.3 µM (active) | 27.1 µM (active) and 61.1 µM (active) | 54 µM (active) | 1.92 µM (active) and 3.86 µM (active) | inactive | – | – | –
CCOC(=O)c1ccccc1N | inactive | inactive | inactive | inactive | inactive | inactive | inactive | – | – | –
ClC(Cl)=C(Cl)C(Cl)=C(Cl)Cl | inactive | inactive | inactive | inactive | inactive | inactive | inactive | – | – | –
N#Cc1cccnc1 | inactive | inactive | inactive | inactive | inactive | inactive | inactive | – | – | –
Clc1cccc(C(Cl)(Cl)Cl)n1 | inactive | inactive | inactive | inactive | inactive | inactive | inactive | – | – | –
CC1(C)C(C(=O)OC(C#N)c2cccc(Oc3ccccc3)c2)C1(C)C (configuration not stated) | inactive | inactive | inactive | inactive | inactive | 15.5 µM (active) | inactive | – | – | –
CCCCSP(=O)(SCCCC)SCCCC | inactive | inactive | inactive | inactive | – | 23.8 µM (active) | – | – | – | –
CCNCC | inactive | inactive | inactive | inactive | – | inactive | – | – | – | –
Clc1cccc(Cl)c1 | inactive | inactive | inactive | inactive | inactive | inactive | inactive | – | – | –
CCOP(=S)(OCC)SCSC(C)(C)C | inactive | inactive | inactive | inactive | inactive | 61.6 µM (active) and inactive | inactive | – | – | –
Clc1ccccc1-c1nnc(-c2ccccc2Cl)nn1 | inactive | inactive | 54 µM (active) and inactive | inactive | inactive | 54 µM (active) and inactive | inactive | – | – | –

Reference: PubChem BioAssay (Tox21)
